According to PubChem BioAssay (NCI):
This is part of a sample that, as a whole, favours compounds with a hit. Of some 83,000 tested, about 20% had one in any assay.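 48-hour exposure, single concentration, 96-well plates; percent growth endpoint where 0 means no net growth. Active: below 10.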 Calls of active or inactive are those of the source.

Tests used:
Experiment in all cases: NCI-60 one-dose screen, 48 h (100 = growth as untreated, 0 = no growth, -100 = all killed)
Conditions in all cases: 10 µM unless noted
HCT-15 colon = test system: HCT-15 colon
HT29 colon = test system: HT29 colon
SNB-19 CNS = test system: SNB-19 CNS
U251 CNS = test system: U251 CNS
PC-3 prostate = test system: PC-3 prostate
SK-MEL-5 melanoma = test system: SK-MEL-5 melanoma
UACC-62 melanoma = test system: UACC-62 melanoma
LOX IMVI melanoma = test system: LOX IMVI melanoma
SK-MEL-28 melanoma = test system: SK-MEL-28 melanoma
SNB-75 CNS = test system: SNB-75 CNS

Measured: growth

Cc1n[nH]c2ccc(Br)cc2c1=O
inactive: HCT-15 colon 100% | HT29 colon 98.3% | SNB-19 CNS 109% | U251 CNS 100% | PC-3 prostate 90.9% | SK-MEL-5 melanoma 97.4% | UACC-62 melanoma 112% | LOX IMVI melanoma 101% | SK-MEL-28 melanoma 113%

Cc1ccc(C)c(/C=C2\CN(C(=O)OC(C)(C)C)C/C(=C\c3cc(C)ccc3C)C2=O)c1
inactive: HCT-15 colon 19.4% | SNB-19 CNS 59.9% | U251 CNS 15.9% | PC-3 prostate 46.6% | SK-MEL-5 melanoma 45% | UACC-62 melanoma 37.3% | SK-MEL-28 melanoma 41.3%
active: HT29 colon 9.93%

C=C(C)[C@@H]1CC[C@]2(C(N)=O)CC[C@]3(C)[C@H](CC[C@@H]4[C@@]5(C)CC[C@H](OCCC#N)C(C)(C)[C@@H]5CC[C@]43C)[C@@H]12
inactive: HCT-15 colon 80.9% | HT29 colon 84.7% | SNB-19 CNS 81.2% | U251 CNS 87.7% | PC-3 prostate 68.8% | SK-MEL-5 melanoma 93.3% | UACC-62 melanoma 67.1% | LOX IMVI melanoma 87.1% | SK-MEL-28 melanoma 92.8%

C=C(C)[C@@H]1CC[C@]2(C(=O)N3CCN(C)CC3)CC[C@]3(C)[C@H](CC[C@@H]4[C@@]5(C)CC[C@H](OC(=O)c6ccccc6C(=O)O)C(C)(C)[C@@H]5CC[C@]43C)[C@@H]12
inactive: HCT-15 colon 103% | SNB-75 CNS 85.1% | SNB-19 CNS 95.4% | U251 CNS 105% | PC-3 prostate 91% | SK-MEL-5 melanoma 99.5% | UACC-62 melanoma 101% | LOX IMVI melanoma 99.1% | SK-MEL-28 melanoma 105%

COc1cc2nc3sc(C(=O)Nc4ccc(C(=O)OC(C)C)cc4)c(C(=O)Nc4ccc(Cl)cc4C)n3c(=O)c2cc1OC
inactive: HCT-15 colon 93.7% | SNB-75 CNS 48% | SNB-19 CNS 96.9% | U251 CNS 66.3% | PC-3 prostate 30.2% | SK-MEL-5 melanoma 73% | UACC-62 melanoma 67.6% | LOX IMVI melanoma 69.7% | SK-MEL-28 melanoma 101%

O=C(Cc1ccc(/C=C/C(=O)c2ncc[nH]2)cc1)Nc1cc(C(F)(F)F)cc(C(F)(F)F)c1
inactive: HCT-15 colon 62.4% | SNB-75 CNS 79% | SNB-19 CNS 77.3% | U251 CNS 38.5% | PC-3 prostate 85.3% | SK-MEL-5 melanoma 93.1% | UACC-62 melanoma 80.9% | LOX IMVI melanoma 34.5% | SK-MEL-28 melanoma 104%
